# Data reported in PubChem BioAssay (EPA / NIEHS).
# Where “and” joins values, the source holds several entries; their conditions need not be identical. Equal entries are not always repeated. Results filed as inconclusive are left out. Where a structure was tested more than once in an assay, its records may differ in their call. Calls of active or inactive are those of the source. Rule for the calls, unless noted: active = hit-call score of the fitted dose curve at least 0.9, where 1 is the maximum; inactive = score below 0.9.
# Columns and labels:
# [1] = CCTE_Shafer_MEA_acute_cross_correlation_HWHM: CCTE's Neural Acute Assay for Cross Correlation at Half Width at Half Maximum, Shafer Lab (AID 2284026);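 note: percent change per well from pre-dose baseline in spike cross-correlogram half width; hits are a decrease in cross-correlogram half width relative to DMSO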;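 for outcome: spontaneous network firing of rat primary cortical neurons on multiwell microelectrode arrays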
# Outline: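 Rat primary cortical neurons on 48-well MEA plates; 40-min baseline and 40-min post-exposure recordings at 37 C on DIV 13 or 15, compounds 0.03-40 uM. Spikes detected at 8x rms noise; percent change in cross-correlogram HWHM per well vs baseline.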
# [2] = CCTE_Shafer_MEA_acute_synchrony_index: CCTE's Neural Acute Assay for Synchrony, Shafer Lab (AID 2284027);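 note: network synchrony index of spontaneous spiking in primary rat cortical neurons on MEAs; fitted for loss of signal so actives lower synchrony relative to DMSO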
# Outline: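 Plates equilibrated 20 min at 37 C, baseline recorded 40 min, compound (0.03-40 uM) added, then 40 min more recorded. Cells: primary rat cortical neurons, DIV 13 or 15. Per-well synchrony index change analysed in negative direction against DMSO.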
# [3] = target: Estrogen receptor (Homo sapiens) (UniProt P03372); test: CCTE_Deisenroth_AIME_384WELL_LUC_Active: CCTE's 384-well Estrogen Receptor Transactivation Assay with AIME metabolic competence (ERTA luciferase; metabolism positive), Deisenroth Lab (AID 2284030; active = hit-call score of the fitted dose curve at least 0.9, where 1 is the maximum)
# Estrogen receptor (Homo sapiens), sequence (P03372 whole entry, looked up): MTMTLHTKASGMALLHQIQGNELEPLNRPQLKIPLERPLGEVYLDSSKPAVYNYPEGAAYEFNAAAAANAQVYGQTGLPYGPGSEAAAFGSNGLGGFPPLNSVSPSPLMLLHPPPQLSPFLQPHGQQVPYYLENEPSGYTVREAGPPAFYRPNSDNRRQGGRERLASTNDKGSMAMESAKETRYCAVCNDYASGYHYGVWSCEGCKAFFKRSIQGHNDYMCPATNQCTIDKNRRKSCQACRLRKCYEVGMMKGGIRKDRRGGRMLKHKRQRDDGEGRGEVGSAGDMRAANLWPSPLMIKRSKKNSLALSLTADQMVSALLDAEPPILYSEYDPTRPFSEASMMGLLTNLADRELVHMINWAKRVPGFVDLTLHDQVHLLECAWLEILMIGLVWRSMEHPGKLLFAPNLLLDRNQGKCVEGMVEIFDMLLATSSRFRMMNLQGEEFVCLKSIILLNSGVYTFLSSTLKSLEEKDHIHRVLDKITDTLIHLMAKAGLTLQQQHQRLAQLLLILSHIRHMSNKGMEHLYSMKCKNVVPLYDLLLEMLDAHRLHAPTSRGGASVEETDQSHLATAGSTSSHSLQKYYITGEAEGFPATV
# Outline: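 Chemicals (10-point, 0.002-200 uM) were first incubated 2 hours with alginate-immobilized induced male Sprague Dawley rat liver S9. The conditioned medium was then applied to VM7Luc4E2 cells for 24 hours, with ER luciferase induction read by luminescence relative to 17beta-estradiol.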
# [4] = CCTE_Deisenroth_AIME_384WELL_CTox_Active: Cytotoxicity Assessment (CTOX) in CCTE's 384-well Estrogen Receptor Transactivation Assay with AIME metabolic competence (metabolism positive), Deisenroth Lab (AID 2284037; active = hit-call score of the fitted dose curve at least 0.9, where 1 is the maximum;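 note: chemicals first conditioned 2 h by alginate-bound induced rat liver S9 before cells; activity means signal loss indicating cell death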)
# Outline: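 Cytotoxicity in VM7Luc4E2 breast cells, 24 hour, measured as protease-substrate fluorescence loss, after 2-hour metabolic conditioning with induced rat hepatic S9 in alginate microspheres. Concentrations 0.002 - 200 uM, 10 points, bidirectional fitting.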
# [5] = target: Estrogen receptor (Homo sapiens) (UniProt P03372); test: CCTE_Deisenroth_AIME_384WELL_LUC_Inactive: CCTE's 384-well Estrogen Receptor Transactivation Assay without AIME metabolic competence (ERTA luciferase; metabolism negative), Deisenroth Lab (AID 2284038; active = hit-call score of the fitted dose curve at least 0.9, where 1 is the maximum;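 note: hits raise estrogen receptor luciferase signal so potencies reflect agonists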)
# Outline: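 VM7Luc4E2 ER transactivation, luciferase bioluminescence after 24 h, using medium pre-incubated 2 h with S9-free alginate microspheres. Concentrations 0.002–200 uM; gain of signal fitted relative to 17beta-estradiol.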
# [6] = CCTE_Deisenroth_AIME_384WELL_CTox_Inactive: Cytotoxicity Assessment (CTOX) in CCTE's 384-well Estrogen Receptor Transactivation Assay without AIME metabolic competence (metabolism negative), Deisenroth Lab (AID 2284039; active = hit-call score of the fitted dose curve at least 0.9, where 1 is the maximum;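 note: cell viability via live-cell protease substrate cleaved to fluorescent probe; cells exposed 24 h to medium preincubated 2 h with alginate-water beads without S9; loss of fluorescence signal means loss of viability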)
# Outline: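 VM7Luc4E2 human breast cells received conditioned medium from a 2 h incubation of chemical with alginate-water microspheres (no S9), then were exposed 24 h. Viability was read as protease-substrate cleavage to a fluorescent probe; loss of signal was fitted bidirectionally over 0.002–200 uM.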
# [7] = CCTE_Shafer_MEA_dev_firing_rate_mean: CCTE's Neural Network Formation Assay for Mean Firing Rate, Shafer Lab (AID 2284031);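 for AC50: curve fitted for loss of firing so AC50 reflects decreased mean firing rate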
# Outline: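 Steps: seed rat cortical cells (1.5 x 10^5/well) with laminin on PEI-coated MEA; dose day 0; record DIV 5/7/9/12, full media and compound exchange after DIV 5 and 9 recordings; compute well-mean firing rate AUC.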
# [8] = CCTE_Shafer_MEA_dev_per_burst_spike_percent: CCTE's Neural Network Formation Assay for Percent of Spikes in a Burst, Shafer Lab (AID 2284032);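 for AC50: fitted as a decrease in burst spike percentage below DMSO baseline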
# Outline: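 Value is trapezoidal AUC over recordings on days 5, 7, 9 and 12 of the well-mean fraction of spikes falling in single-electrode bursts; rat cortical cultures exposed continuously from plating, treatment renewed DIV 5 and 9, fitted downward against DMSO.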
# [9] = CCTE_Shafer_MEA_dev_active_electrodes_number: CCTE's Neural Network Formation Assay for Number of Active Electrodes, Shafer Lab (AID 2284040; active = hit-call score of the fitted dose curve at least 0.9, where 1 is the maximum;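 for AC50: potency for loss of active electrodes versus DMSO so lower counts are hits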)
# Outline: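 Counts electrodes per well firing at least 5 spikes/min, recorded on days 5, 7, 9 and 12 in rat cortical cultures dosed continuously from plating (treatment refreshed DIV 5, 9). Value is the area under the curve over recordings, fitted downward relative to DMSO.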
# [10] = CCTE_Deisenroth_AIME_96WELL_CTox_Active: Cytotoxicity Assessment (CTOX) in CCTE's 96-well Estrogen Receptor Transactivation Assay with AIME metabolic competence (metabolism positive), Deisenroth Lab (AID 2284028; active = hit-call score of the fitted dose curve at least 0.9, where 1 is the maximum)
# Outline: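 Cytotoxicity in VM7Luc4E2 breast cells after 24 h exposure to medium from a 2 h metabolic pre-incubation with induced rat hepatic S9 in alginate microspheres; fluorescent live-cell protease readout, 10-point series 0.002–200 uM, n=4.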
smiles,measurement,setting,value
O=Cc1ccco1,outcome,[1],inactive
same,outcome,[2],inactive
C[N+](C)(C)CC1CO1 (configuration not stated),outcome,[1],inactive
same,outcome,[2],inactive
same,outcome,[3],inactive
same,outcome,[4],inactive
same,outcome,[5],inactive
same,outcome,[6],inactive
O=C(N[C@H](c1ccccc1)[C@@H]1CN2CCC1CC2)c1c(Cl)ccc(C(F)(F)F)c1Cl,AC50,[1],18.5 µM (active)
same,outcome,[2],inactive
same,outcome,[4],inactive
N#CC(Br)Br,outcome,[1],inactive
same,outcome,[2],inactive
O=P(OCCCl)(OCCCl)OCCCl,outcome,[1],inactive
same,outcome,[2],inactive
same,outcome,[7],inactive
same,outcome,[8],inactive
same,outcome,[9],inactive
CCCCCOC(=O)c1ccccc1C(=O)OCCCCC,AC50,[1],2.82 µM (active)
same,AC50,[2],12.4 µM (active)
same,outcome,[3],inactive
same,outcome,[4],inactive
same,outcome,[5],inactive
same,AC50,[6],19.8 µM (active)
CCC(C)c1ccc(O)cc1 (configuration not stated),AC50,[1],30.5 µM (active)
same,AC50,[2],30.5 µM (active)
CC(C)(OOC(C)(C)c1ccccc1)c1ccccc1,outcome,[1],inactive
same,outcome,[2],inactive
c1ccc(NNc2ccccc2)cc1,AC50,[1],29.7 µM (active)
same,AC50,[2],29.6 µM (active)
[Cl-].[Cl-].[Hg+2],AC50,[1],29.3 µM (active)
same,AC50,[2],28.2 µM (active)
same,AC50,[7],0.911 µM (active)
same,AC50,[8],0.882 µM (active)
same,AC50,[9],0.543 µM (active)
ClC1=C(Cl)C2(Cl)C3C(Cl)C=CC3C1(Cl)C2(Cl)Cl (configuration not stated),outcome,[1],inactive
same,outcome,[2],inactive
same,AC50,[7],4.54 µM (active)
same,AC50,[8],4.18 µM (active)
same,AC50,[9],4.27 µM (active)
CCN(CC)CCO,outcome,[1],inactive
same,outcome,[2],inactive
ClC1=C(Cl)[C@]2(Cl)[C@H]3[C@H]([C@@H]4C=C[C@H]3C4)[C@@]1(Cl)C2(Cl)Cl,outcome,[1],inactive
same,outcome,[2],inactive
same,AC50,[7],3.92 µM (active)
same,AC50,[8],5.76 µM (active)
same,AC50,[9],5.34 µM (active)
CCCCCCCCn1sccc1=O,AC50,[1],11.5 µM (active)
same,AC50,[2],6.04 µM (active)
same,AC50,[4],196 µM (active)
same,AC50,[6],93.9 µM (active)
COC(=O)Nc1nc2ccccc2[nH]1,outcome,[1],inactive
same,outcome,[2],inactive
same,outcome,[7],inactive
same,outcome,[8],inactive
same,outcome,[4],inactive
same,AC50,[9],15.3 µM (active)
CC(C)COC(=O)c1ccccc1C(=O)OCC(C)C,AC50,[1],5.62 µM (active)
same,AC50,[2],9.02 µM (active)
same,outcome,[7],inactive
same,AC50,[8],23.1 µM (active)
CC(C)(O)c1cnn2c(-c3ccc(F)c(-c4c(F)cccc4C#N)c3)cnc2n1,AC50,[1],3.97 µM (active)
same,AC50,[2],35.8 µM (active)
same,outcome,[7],inactive
same,AC50,[8],10 µM (active)
same,AC50,[9],5.55 µM (active)
Clc1ccc(C(c2ccc(Cl)cc2)C(Cl)Cl)cc1,AC50,[1],11.4 µM (active)
same,AC50,[2],4.76 µM (active)
same,AC50,[7],8.59 µM (active)
same,AC50,[8],4.86 µM (active)
same,AC50,[9],4.66 µM (active)
O=[N+]([O-])C(Br)(CO)CO,outcome,[1],inactive
same,AC50,[2],30.9 µM (active)
CCCCOC(=O)c1ccccc1C(=O)OCc1ccccc1,AC50,[1],6.42 µM (active)
same,AC50,[2],7.33 µM (active)
same,outcome,[10],inactive
same,outcome,[7],inactive
same,outcome,[8],inactive
same,AC50,[9],22.7 µM (active)
CC(C)(C)C(O)(CCc1ccc(Cl)cc1)Cn1cncn1 (configuration not stated),AC50,[1],20 µM (active)
same,outcome,[2],inactive
same,outcome,[7],inactive
same,AC50,[8],15 µM (active)
same,AC50,[9],5.02 µM (active)
Clc1ccc(C(c2ccc(Cl)cc2)C(Cl)(Cl)Cl)cc1,outcome,[1],inactive
same,AC50,[2],10.6 µM (active)
same,AC50,[7],7.7 µM (active) and 10.1 µM (active)
same,AC50,[8],3.45 µM (active) and 6.66 µM (active)
same,outcome,[4],inactive
same,AC50,[6],160 µM (active)
same,AC50,[9],4.02 µM (active) and 7.34 µM (active)
CCC[CH2][Sn]([Cl])([CH2]CCC)[CH2]CCC,AC50,[1],0.463 µM (active)
same,outcome,[1],inactive
same,AC50,[2],237 nM (active) and 322 nM (active)
same,AC50,[7],0.00892 µM (active)
same,AC50,[8],0.0758 µM (active)
same,AC50,[9],0.0428 µM (active)
